Reference: article PMC5540273 (PLoS ONE, 2017)

Legend:
Details in all cases: concentration: 1 μM,replicates: in singlicate; n = 1
[1] = tested on: T1, ERK1
T1 construct: gene MAPK3

[2] = tested on: T2, ERK2
T2 construct: gene MAPK1

[3] = tested on: T3, ERK3
T3 construct: gene MAPK6

[4] = tested on: T4, ERK4
T4 construct: gene MAPK4

[5] = tested on: T5, ERK5
T5 construct: gene MAPK7

[6] = tested on: T6, ERK8
T6 construct: gene MAPK15

[7] = tested on: ERN1
[8] = tested on: T7, FAK
T7 construct: gene PTK2

[9] = tested on: FER
[10] = tested on: FES
[11] = tested on: FGFR1
[12] = tested on: FGFR2
[13] = tested on: FGFR3
[14] = tested on: FGFR4
[15] = tested on: FGR
[16] = tested on: FLT1
[17] = tested on: FLT3-autoinhibited
[18] = tested on: FLT3
[19] = tested on: FLT4
[20] = tested on: FRK
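Note: KINOMEscan kinase panel screen.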

Row | Structure (SMILES) | %Inh [1] | %Inh [2] | %Inh [3] | %Inh [4] | %Inh [5] | %Inh [6] | %Inh [7] | %Inh [8] | %Inh [9] | %Inh [10] | %Inh [11] | %Inh [12] | %Inh [13] | %Inh [14] | %Inh [15] | %Inh [16] | %Inh [17] | %Inh [18] | %Inh [19] | %Inh [20]
1 | O=C(Nc1cccc(C(F)(F)F)c1)c1cccc(Oc2ccc3nccn3n2)c1 | 7% | 7% | 0% | 2% | 22% | 4% | 29% | 38% | 5% | 0% | 24% | 15% | 5% | 6% | 0% | 97.4% | 17% | 18% | 78% | 87%
2 | O=c1[nH]cc(-c2ccc(O)cc2)c2sc(-c3ccncc3)cc12 [GSK1033723] | 0% | 0% | 11% | 1% | 0% | 0% | 0% | 0% | 1% | 13% | 0% | 0% | 16% | 13% | 21% | 9% | 0% | 0% | 1% | 0%
3 | N#Cc1cccc(C(=O)NC2CCN(c3ccnc(Nc4ccc(F)cc4)n3)C2)c1 (centres unmarked) [GSK1379708] | 0% | 10% | 9% | 0% | 0% | 0% | 0% | 0% | 30% | 2% | 7% | 0% | 0% | 1% | 18% | 20% | 0% | 0% | 20% | 6%
4 | CCN1CCN(CCCC(=O)Nc2n[nH]c3nc(-c4ccc(O)cc4)c(Br)cc23)CC1 [SB-731579] | 0% | 0% | 0% | 0% | 87% | 56% | 0% | 0% | 0% | 0% | 0% | 0% | 0% | 0% | 0% | 0% | 0% | 61% | 0% | 0%
5 | CS(=O)(=O)Nc1ccc(-c2ccnc3[nH]ccc23)cc1 [GSK993273] | 0% | 0% | 0% | 13% | 0% | 0% | 25% | 0% | 16% | 0% | 29% | 20% | 4% | 8% | 16% | 56% | 10% | 74% | 28% | 0%
6 | CCNCC(Cc1ccccc1)NC(=O)c1cc(Br)c(-c2ccnc3[nH]ccc23)s1.Cl.Cl (centres unmarked) [GSK1383280] | 19% | 0% | 4% | 32% | 0% | 3% | 12% | 2% | 0% | 0% | 88% | 81% | 61% | 68% | 22% | 54% | 9% | 69% | 49% | 17%
7 | O=C(Nc1ccc(Oc2ccc3nc(NC(=O)C4CC4)cn3n2)c(F)c1)c1cccn(-c2ccccc2)c1=O | 0% | 10% | 0% | 5% | 21% | 9% | 0% | 13% | 37% | 13% | 0% | 9% | 11% | 6% | 73% | 98.3% | 43% | 98.2% | 99.4% | 45%
8 | COC(=O)c1cccc(NC(=O)NC2CCN(c3ccnc(Nc4cc(OC)c(OC)c(OC)c4)n3)C2)c1 (centres unmarked) [GSK1379767] | 0% | 0% | 19% | 0% | 0% | 0% | 4% | 0% | 17% | 15% | 0% | 0% | 32% | 0% | 25% | 13% | 4% | 33% | 14% | 17%
9 | CCOC(=O)N1CCC(n2cnc(-c3ccc(F)cc3)c2-c2ccnc(N)n2)CC1 [SB-219952] | 0% | 0% | 0% | 8% | 0% | 0% | 19% | 0% | 20% | 0% | 0% | 12% | 12% | 0% | 0% | 33% | 14% | 24% | 0% | 2%
10 | Cc1ccc(Nc2ccnc(Nc3ccc4c(c3)CS(=O)(=O)C4)n2)cc1O.Cl [GW579362] | 0% | 0% | 51% | 48% | 0% | 18% | 42% | 65% | 52% | 2% | 84% | 79% | 73% | 41% | 97% | 99.6% | 92.7% | 99% | 100% | 99.1%
11 | C[C@@H]1CNc2c(sc3ccc4nc(-c5ccncc5)ccc4c23)C(=O)N1 | 0% | 6% | 0% | 16% | 15% | 24% | 0% | 0% | 20% | 9% | 9% | 0% | 0% | 26% | 40% | 3% | 0% | 0% | 4% | 10%
12 | C[C@@H]1CNc2c(sc3ccc4nc(-c5ccc(O)cc5)ccc4c23)C(=O)N1 | 0% | 16% | 0% | 13% | 8% | 3% | 10% | 6% | 0% | 4% | 14% | 16% | 12% | 31% | 0% | 6% | 6% | 16% | 0% | 0%
13 | Cc1ccn2nc(-c3ccc(F)cc3)c(-c3ccncc3)c2c1.Cl [GW457859] | 0% | 0% | 1% | 15% | 8% | 0% | 0% | 0% | 2% | 0% | 0% | 85% | 4% | 0% | 0% | 15% | 14% | 0% | 0% | 0%
14 | CS(=O)c1ccc(-c2coc3ccc(-c4n[nH]c(=O)o4)cc23)cc1 (centres unmarked) | 7% | 1% | 0% | 0% | 0% | 44% | 0% | 0% | 0% | 0% | 5% | 8% | 3% | 0% | 0% | 19% | 0% | 16% | 3% | 0%
15 | CN(c1ccc2c(c1)nc(NCc1ccc(F)cc1)n2C)c1ccnc(Nc2ccc(CS(C)(=O)=O)cc2)n1.Cl [GW813244] | 3% | 0% | 0% | 0% | 0% | 29% | 28% | 22% | 20% | 0% | 75% | 59% | 21% | 22% | 28% | 98.9% | 1% | 98.3% | 99.9% | 77%
16 | COc1cc2ncn(-c3cc(OCC4CCCCC4)c(C(N)=O)s3)c2cc1OC [GSK204559] | 6% | 2% | 18% | 4% | 0% | 2% | 8% | 0% | 23% | 8% | 26% | 3% | 12% | 9% | 29% | 44% | 0% | 0% | 66% | 4%
17 | OCCn1cc(-c2cnc3nnn(Cc4ccc5ncccc5c4)c3n2)cn1 | 0% | 0% | 0% | 18% | 3% | 9% | 0% | 0% | 0% | 0% | 0% | 0% | 0% | 0% | 5% | 0% | 0% | 0% | 0% | 0%
18 | C[C@@H]1CCN(C(=O)N2CCCC2)C[C@@H]1N(C)c1ncnc2[nH]ccc12 | 0% | 14% | 0% | 10% | 0% | 34% | 3% | 97.3% | 36% | 34% | 13% | 9% | 20% | 3% | 29% | 21% | 18% | 38% | 6% | 0%
19 | O=C1NCCc2[nH]c(-c3ccncc3)cc21 | 13% | 28% | 0% | 0% | 0% | 93.1% | 8% | 0% | 4% | 30% | 0% | 4% | 10% | 0% | 20% | 6% | 12% | 0% | 0% | 0%
